Rango complex inh = Rango-importin beta binding inhibition. Potency, µM (titrated, usually from 92.2 µM), for inactives: top-dose inhibition of complex formation. AID 540263. Q14974. 340,000 tested, 0.031% active. Rango CFP/YFP FRET sensor + importin beta, 45 min;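 also: potency is read from the fitted curve at half-maximal effect; 0% = DMSO wells and 100% = buffer wells lacking importin beta; nearly all actives have a fitted effect of over 15% in size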
Target sequence (Q14974 whole entry, looked up): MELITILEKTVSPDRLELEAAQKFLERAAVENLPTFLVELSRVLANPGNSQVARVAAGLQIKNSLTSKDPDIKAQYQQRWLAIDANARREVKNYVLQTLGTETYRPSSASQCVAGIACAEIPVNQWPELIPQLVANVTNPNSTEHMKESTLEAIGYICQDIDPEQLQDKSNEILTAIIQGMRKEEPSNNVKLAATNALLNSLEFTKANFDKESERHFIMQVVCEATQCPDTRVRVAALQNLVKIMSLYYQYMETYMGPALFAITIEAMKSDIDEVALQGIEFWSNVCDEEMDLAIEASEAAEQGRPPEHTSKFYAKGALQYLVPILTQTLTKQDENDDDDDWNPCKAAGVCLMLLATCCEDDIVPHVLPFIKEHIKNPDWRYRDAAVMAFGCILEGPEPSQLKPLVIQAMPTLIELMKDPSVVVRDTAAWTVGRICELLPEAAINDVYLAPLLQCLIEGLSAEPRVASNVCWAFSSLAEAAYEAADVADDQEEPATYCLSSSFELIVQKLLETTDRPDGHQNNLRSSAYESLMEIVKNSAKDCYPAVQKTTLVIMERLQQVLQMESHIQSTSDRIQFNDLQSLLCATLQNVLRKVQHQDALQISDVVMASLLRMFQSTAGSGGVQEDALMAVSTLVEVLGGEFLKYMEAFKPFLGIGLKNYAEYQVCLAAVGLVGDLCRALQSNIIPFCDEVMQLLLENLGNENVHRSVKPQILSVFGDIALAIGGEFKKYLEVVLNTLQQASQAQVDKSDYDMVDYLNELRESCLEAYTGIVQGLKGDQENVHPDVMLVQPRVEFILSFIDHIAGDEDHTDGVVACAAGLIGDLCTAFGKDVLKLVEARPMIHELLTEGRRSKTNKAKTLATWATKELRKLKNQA
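Inhibition scored from the CFP 486 nm/YFP 530 nm FRET ratio 45 min after adding 0.125 microM importin beta to 50 nM Rango biosensor preincubated 5 min with compound (room temperature, PBS with DTT, Tween-20, BSA). No-importin wells as positive control.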
TSG101-PTAP inh = blocks PTAP/TSG101 interaction to inhibit HIV-1 budding | AID 493005 | 340,000 tested, under 10 active | Potency, µM (doses to about 115 µM), without a hit: at the highest dose activity change, negative = inhibition, actives largely listed as inhibitors | Fluorescence polarization, FITC-PTAP peptide / Tsg101 binding; active = well fitted inhibition curve with a large enough effect in the main read-out, with a control signal flat, not every such curve was filed as active; inconclusive = small, poorly fitted or top-dose-only effect, or effect the other way, or a change in a side signal; inactive = no such curve, though single readings can be large or run the other way; also: potency is read from the fitted curve at half-maximal effect; % of control where 0% means no effect
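Tsg101 binding domain (10 uM final) was mixed with compound and a FITC-labeled PTAP peptide (50 nM final) in HEPES pH 7.5 buffer with NaCl, Tween 20, EDTA and TCEP; fluorescence polarization was read after 20 min at r.t.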
MmCpn inh = M. maripaludis TRiC chaperonin inhibition; Potency, µM (series often up to 76.9 µM), inactives show at the highest dose activity, negative = inhibition, actives largely listed as inhibitors; AID 504842; 330,000 tested, 0.031% active; purified Mm-Cpn ATPase, ADP Transcreener TR-FRET; active = well fitted inhibition curve with a large enough effect; inconclusive = small, poorly fitted or top-dose-only effect; also: potency is read from the fitted curve at half-maximal effect; % is scaled to controls: 0 for no effect and ±100 for the full control effect; nearly all actives have a fitted effect of over 80% in size
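Inhibition of chaperonin ATP hydrolysis is measured as reduced ADP production, detected by competitive TR-FRET in which signal falls with ADP. Final enzyme 25 nM and ATP 10 uM, reacted 30 min at 37°C.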
Rango dissoc inh = inhibitors of RanGTP-induced Rango-importin beta complex dissociation; Biochemical FRET Rango-importin beta, RanGTP-induced dissociation; Potency, µM (top dose mostly 46.1 µM), inactives show top-dose activity change, negative = inhibition; 340,000 tested, 0.071% active; also: potency is read from the fitted curve at half-maximal effect; % of control where 0% means no effect; nearly all actives have a fitted effect of over 45% in size
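FRET read at 45 min, room temperature: inhibitors block the CFP/YFP signal rise when RanGTP (0.6 uM Ran, 2 mM GTP, 0.2 uM RCC1) frees Rango (0.1 uM) from importin beta (0.25 uM). Pre-read after 5 min compound exposure flags interference.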
D3 antag = antagonists of human D3 dopamine receptor; P35462; D3R cells, DiscoveRx beta-arrestin luminescence, antagonist mode; hits give low values; max response, negative = inhibition, %; 360,000 tested, 2.5% active; AID 652054; in the data active = max response below about -50%; inconclusive = no clear call, values can overlap the other calls; also: % is scaled to controls: 0 for no effect and ±100 for the full control effect
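Cells expressing the human receptor were seeded at 1500 cells/well, incubated overnight at 37 degrees C in 5% CO2, then exposed to library compounds with dopamine controls for 90 minutes at 37 degrees C before luminescent detection.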
DRD3 agonist = D3 dopamine receptor (human) agonism. D3R DiscoveRx beta-arrestin cells, luminescence, 90 min. AID 652048. 410,000 tested, 0.58% active. max activation, %; in the data active = max activation above about 30%; also: 0% is about no effect
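Agonist-mode cell screen: cells plated at 1500/well and incubated overnight at 37 °C, then exposed to library compounds for 90 min at 37 °C. Detection reagent was added for 30–60 min at room temperature, and luminescence was read.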
Starred values were filed as active, the others as inactive. An excerpt weighted towards active compounds, which were near 2.9% of everything screened. Unless noted, calls follow the shape of the full dose curve.

What do the screens show for `CCOc1ccc(CO[C@@H]2O[C@H](CO)[C@@H](O)[C@H](O)[C@H]2NC(C)=O)cc1OC`?
Rango complex inh: -1%; TSG101-PTAP inh: -3%; MmCpn inh: 0%; Rango dissoc inh: 7%; D3 antag: 21; DRD3 agonist: 12

What do the screens show for `COCCN(C(=O)COC(=O)/C=C/c1ccco1)c1c(N)n(Cc2ccccc2)c(=O)[nH]c1=O`?
Rango complex inh: -3%; TSG101-PTAP inh: -2%; MmCpn inh: 0%; Rango dissoc inh: 9%; D3 antag: 13; DRD3 agonist: 1

Results for CCN1CCN(C(=S)c2ccc(O)cc2)CC1 ?
Rango complex inh: 2%; TSG101-PTAP inh: 0%; MmCpn inh: 2%; Rango dissoc inh: 1%; D3 antag: -1; DRD3 agonist: -2

What do the screens show for `CC(C)CCN1CCC(CN2C(=O)C(=O)NC[C@@H]2Cc2ccccc2)CC1`?
Rango complex inh: -1%; TSG101-PTAP inh: 0%; Rango dissoc inh: -22%; D3 antag: 9; DRD3 agonist: -6

Results for Cc1c(C)c2cccnc2c2ncccc12 ?
Rango complex inh: 0%; TSG101-PTAP inh: -6%; MmCpn inh: -2%; Rango dissoc inh: 9%; D3 antag: -103*; DRD3 agonist: -21

Results for O=C(C1CCN(Cc2ccc(F)cc2)CC1)N1CCN(C/C=C/c2ccccc2)CC1 ?
Rango complex inh: 0%; TSG101-PTAP inh: 1%; MmCpn inh: -11%; Rango dissoc inh: -13%; D3 antag: -77*; DRD3 agonist: -15

How did CC(=O)c1ccc(NC(=O)COC(=O)c2ccc(F)cc2F)cc1 do in these assays?
Rango complex inh: -2%; TSG101-PTAP inh: -1%; MmCpn inh: 2%; Rango dissoc inh: -3%; D3 antag: 4; DRD3 agonist: 5

How did CC(NCc1ccc(N(C)C)cc1)C1CC2CCC1C2 (stereo unspecified) do in these assays?
Rango complex inh: -2%; TSG101-PTAP inh: 4%; MmCpn inh: 2%; Rango dissoc inh: -10%; D3 antag: -70*; DRD3 agonist: -5

Results for CCOc1ccc(NC(=O)CCS(=O)(=O)c2ccc3c(c2)n(C)c(=O)c(=O)n3C)cc1 ?
DRD3 agonist: 4

Results for Cc1ccc2nc(SCC(=O)Nc3cccc([N+](=O)[O-])c3)[nH]c2c1 ?
Rango complex inh: -1%; MmCpn inh: -7%; Rango dissoc inh: inconclusive; D3 antag: -52*; DRD3 agonist: -18

What do the screens show for `CC(=O)NS(=O)(=O)c1ccc(Nc2ccc([N+](=O)[O-])c3nonc23)cc1`?
Rango complex inh: 9%; TSG101-PTAP inh: 11%; MmCpn inh: -1%; Rango dissoc inh: 3%; D3 antag: -54*; DRD3 agonist: -25

How did Cc1cccc(N(CC(=O)NCCSCc2ccc(Cl)cc2)S(C)(=O)=O)c1C do in these assays?
DRD3 agonist: 2

Results for COc1cc(CN2CCCC(CO)(Cc3ccccc3)C2)ccc1O (stereo unspecified) ?
Rango complex inh: 0%; TSG101-PTAP inh: -5%; MmCpn inh: 1%; Rango dissoc inh: 6%; D3 antag: inconclusive; DRD3 agonist: -11

Results for Cc1cnc(=O)[nH]c1SCc1ccc(C(F)(F)F)cc1 ?
Rango complex inh: -1%; TSG101-PTAP inh: -5%; MmCpn inh: -7%; Rango dissoc inh: 2%; D3 antag: -5; DRD3 agonist: 31*

How did O=C(Cc1ccccc1)N1CCC(c2nc(-c3ccc(F)cc3)no2)CC1 do in these assays?
Rango complex inh: 4%; TSG101-PTAP inh: -11%; MmCpn inh: 4%; Rango dissoc inh: 13%; D3 antag: 28; DRD3 agonist: 31*

What do the screens show for `COc1cccc(Oc2cc(NN3CCCCC3)c([N+](=O)[O-])cc2[N+](=O)[O-])c1OC`?
Rango complex inh: -2%; TSG101-PTAP inh: -1%; MmCpn inh: -1%; Rango dissoc inh: -6%; D3 antag: -65*; DRD3 agonist: -15

How did O=C(C1=C(c2ccccc2)C(=O)c2ccccc2C1=O)c1ccccc1 do in these assays?
Rango complex inh: 2%; TSG101-PTAP inh: -3%; MmCpn inh: 2%; Rango dissoc inh: 2%; D3 antag: -95*; DRD3 agonist: -27
